From PubChem BioAssay
The full list was thinned out, with hits kept by preference.
Pf Dd2 inh – blocks in vitro growth of P. falciparum Dd2. P. falciparum Dd2 growth, SYBR Green, 72 h. Potency, µM (top dose mostly 28.9 µM), most hits filed as inhibitors. 120,000 tested, 4.3% active; active = well fitted inhibition curve with a large enough effect; note: nearly all actives have a fitted effect of over 65% in size
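Readout: SYBR Green fluorescence, 485 nm excitation, 535 nm emission, after ~16 h lysis at 37C. Before that, Dd2-infected red cells (2.5% hematocrit) grew 72 h with compound, 29 uM top final concentration.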
A number is an active result; i = inactive; [ ] = remark or other dose.

SMILES | Pf Dd2 inh
O=C(NCC1(COc2ccccc2)C[C@@H](O)[C@@H](O)C1)C1CCOCC1 (stereo partly drawn) | i
CCCCNc1sc(S(=O)(=O)CC)nc1S(=O)(=O)c1ccc(C)cc1 | 11µM
Cc1cc(C)n(CCCN(C)Cc2cc3n(n2)CCNC3)n1 | i
O=C(c1ccc2c(c1)N(Cc1ccc(Cl)cc1)C(=O)c1ccccc1S2=O)N1CCCCC1 (stereo not drawn) | i
COc1ccc(C(=O)N[C@@H]2CCC[C@@H]2C(=O)NCC(C)C)cc1 | i
COc1ccc(C(=O)N2CCCC3(CN[S+](=O)([O-])c4ccccc4N3)C2)cc1 (stereo not drawn) | i
Cc1ccc(CNC(=O)Cn2c(=O)c(-c3noc(C)n3)c3n(c2=O)CCCCC3)cc1 | i
CN(C)c1nc2c(c(=O)[nH]1)CCN(Cc1ccc(F)cc1F)CC2 | i[5.79 µM]
CCN1CCN(C(=O)C2(CCO)CCN(Cc3ccccc3)C2)CC1 (stereo not drawn) | i
COc1ccc(-c2nc(C(C)C)nc3c2CCN(C(=O)c2cccc(Cl)c2)CC3)cc1 | 5.62µM
COc1ccc(-n2c(C)c(C(C)=O)c3cc(OC(=O)COc4ccccc4)ccc32)cc1 | i
Cc1ccn2c(C(=O)NCc3cccnc3N3CCN(C)CC3)c(C)nc2c1 | i
CCc1cccc2c(C(CC(=O)NCC(C)C)c3cccc([N+](=O)[O-])c3)c[nH]c12 (stereo not drawn) | i
Cc1ccc2oc(=O)c3cnn(CC(=O)N4CCN(c5cccc(C(F)(F)F)c5)CC4)c3c2c1 | i[5.79 µM]
Cc1ccc(NC(=O)Cn2c(=O)c(-c3noc(C)n3)c3n(c2=O)CCCCC3)c(C)c1 | i
O=C(c1ccoc1)N1CCC2(CCN(Cc3ccccn3)CC2)C(CO)C1 (stereo not drawn) | i
Cc1ccc(C)c(S(=O)(=O)c2cn(C)c3cc(F)c(F)cc3c2=O)c1 | i
c1ccc(Oc2ccccc2-c2cc3c(cn2)CN(Cc2ccncc2)CCN3)cc1 | 8.9µM
O=C(NC1CCN(C(=O)N2CC3CC(C2)[C@H]2CCCC(=O)N2C3)CC1)c1ccccn1 (stereo partly drawn) | i
CCN(C(=O)CSc1nc2ccccc2nc1Cc1ccccc1OC)c1ccccc1 | i
Cc1nn2c(c1-c1ccccc1-c1ccccc1)N(Cc1ccc(OCC(=O)O)cc1)CCC2 | i
CCC(Sc1nc2ccccc2c2nc(CCn3cncc3C)nn12)C(=O)Nc1cccc(OC)c1 (stereo not drawn) | 7.08µM
COc1cccc(-c2nc3c([nH]2)CN(C(=O)CCn2cnnn2)CC3)c1 | i
CCOC(=O)c1ccccc1NC(=O)NC(C)c1c(-n2cccc2)sc(C)c1C (stereo not drawn) | 11µM
O=C(NC1CC1)c1cnn2ncccc12 | i
SMILES | Pf Dd2 inh
COc1ccc(C(=O)N2CC(Oc3ccc(-c4nc(-c5ccccc5)no4)cc3)C2)cc1 | i[5.79 µM]
Cc1ccc(-c2c(C(=O)NCCc3ccc(Cl)cc3)oc(=O)c3ccccc23)cc1 | i
CCN(CC)S(=O)(=O)c1ccc2nc(NC(=O)c3cncc(Br)c3)sc2c1 | i[0.594 µM]
Cc1ccc(C(=O)N2CCC(c3c[nH]c4ccccc34)(c3c[nH]c4ccccc34)CC2)cc1 | 2µM
Cc1ccc(CN2C(=O)[C@@H]3C[C@@H](O)CN3C3(CN(Cc4ccc(F)cc4)C3)C2=O)o1 | 14µM
Cc1cccc(CNCc2ccccc2OCC(O)CN2CCSCC2)c1 (stereo not drawn) | 1.6µM
COc1cc(NS(=O)(=O)c2cc(Br)cc3c2N(C(=O)C2CC2)CC3)cc(OC)c1 | i
COc1ccccc1-c1noc(-c2ccc(N3CCN(c4ccccc4)CC3)c([N+](=O)[O-])c2)n1 | 10µM
CCc1ccc2nc(N3CCN(C(=O)C4CC4)CC3)sc2c1 | i
CC(C)(C)c1ccc2c(c1)C(C[C@H]1CN(S(C)(=O)=O)CC[C@H]1CC(=O)O)=NCC2 | i
CS(=O)(=O)c1ccc(CN[C@@H]2CO[C@H](CNC(=O)Nc3ccccc3)[C@H]2O)cc1 | i
Cc1c(CCNC(=O)Cc2ccc(F)cc2)sc2nc(-c3ccc(F)cc3)nn12 | i
CCOC(=O)c1cccc(NC(=O)c2cc3sccc3n2Cc2ccc(Cl)cc2)c1 | 11µM
O=C(c1ccccn1)N1CCCN(c2cc(-c3ccc(Cl)cc3)[nH]n2)CC1 | i
CC(C)CCNC(=O)Cn1cc(S(=O)(=O)Cc2ccc(F)cc2)c2ccccc21 | i
O=C(c1ccc(Cl)s1)N1CCC(n2cc(-c3nc(-c4ccccc4)no3)nn2)C1 (stereo not drawn) | i
O=C(NCc1ccc(F)cc1)C1CCc2nnc(-c3ccc(Cl)cc3Cl)n21 (stereo not drawn) | 3.2µM
CO[C@H]1C(=O)N(C2CCN(S(=O)(=O)c3c(C)noc3C)CC2)[C@H]1c1ccncc1 | i
Cc1nc(-c2ccc(F)cc2)n(CC(=O)Nc2cc(F)ccc2F)c(=O)c1CCO | i
COc1ccc(S(=O)(=O)N2CCC3(CC2)CC(OC)CCO3)cc1 (stereo not drawn) | i
Cn1nc2n(c1=O)CCN(C(=O)c1cc(C3CC3)[nH]n1)CC2 | i
COc1ccc(C(=O)N2CCC(c3n[nH]c(=O)n3Cc3ccc(F)cc3)CC2)cn1 | i
CCOC(=O)c1ccc(NC(=O)c2c(NCc3ccc(OC)c(OC)c3OC)sc3c2CCC(C)C3)cc1 (stereo not drawn) | 10µM
COc1ccc(NC(=O)C(NC(=O)/C=C\c2ccc3c(c2)OCO3)c2ccccc2)cc1 (stereo not drawn) | 10µM
CN(CCCc1cnn(C)c1)C(=O)C1CNCCO1 (stereo not drawn) | i
CC(O)c1cc2n(n1)CCCN(C(=O)Cn1nc3ccccc3n1)C2 (stereo not drawn) | i
O=C(c1ccccn1)N1CCn2c(nnc2-c2cccnc2)C1 | i
CCN(c1ccccc1)c1nnc(NC(=O)Nc2cccc(C(F)(F)F)c2)s1 | i
